From PubChem BioAssay AID1780 (National Center for Advancing Translational Sciences (NCATS), 2009)
The source made the active and inactive calls. The call rests on the fitted dose curve; in most records, active means well fitted curve in the direction sought with a large enough effect; inactive means no such curve, though single readings can be large or run the other way.

Target: Pyruvate kinase PKM (Homo sapiens) (UniProt P14618)
Assay: Confirmation Concentration-Response Assay for Activators of Human Muscle isoform 1 Pyruvate Kinase
Details: purified hPK-M1, Kinase-Glo ATP luminescence, 1 h; series mostly up to 57.5 µM
Text: Confirmatory assay NIH Chemical Genomics Center [NCGC] Matthew G. Vander Heiden, M.D., Ph.D. [Harvard Medical School, 77 Avenue Louis Pasteur, Boston, MA 02115] NCGC Assay Overview: Human pyruvate kinase […] (hPK-M1) enzyme was supplied as a highly purified (>95% pure) preparation from Harvard Medical School and assayed for its ability to generate ATP from ADP using phosphoenolpyruvate (PEP) as a substrate. ATP generation was detected in a coupled reaction by luciferase-mediated luminescence, an ATP-dependent process. Pyruvate kinase substrates, PEP and ADP, were present in the assay at Km and approximately 10-fold below Km respectively. The enzyme was assayed at an intermediate level of activity to screen for both inhibitors and activators.
NCGC Assay Protocol Summary for M1-isoform: Three uL of substrate mix (at r.t.) in assay buffer (50 mM Imidazole pH7.2, 50 mM KCl, 7 mM MgCl2, 0.01% Tween 20, 0.05% BSA) was dispensed into white solid bottom 1,536 well microtiter plates so that the final concentrations of substrates in the assay were 0.1 mM ADP and 0.5 mM PEP. 23 nL of compound were delivered by a pin tool and 1 uL of enzyme mix (final concentration of 1 nM) in assay buffer (4 degree Celsius) was added. Plates were incubated at room temperature for 1 hour. Two uL of detection mix (Kinase-Glo, Promega; at 4 degree Celsius protected from light) was added and luminescence read by a ViewLux (Perkin Elmer) at 1 second exposure/plate. Data were normalized to the uninhibited (row 31). Additionally, a no enzyme and 5-fold enzyme control was dispensed in row 32, split equally between the two conditions.

Chain of Pyruvate kinase PKM (Homo sapiens) (P14618 whole entry, looked up, canonical isoform): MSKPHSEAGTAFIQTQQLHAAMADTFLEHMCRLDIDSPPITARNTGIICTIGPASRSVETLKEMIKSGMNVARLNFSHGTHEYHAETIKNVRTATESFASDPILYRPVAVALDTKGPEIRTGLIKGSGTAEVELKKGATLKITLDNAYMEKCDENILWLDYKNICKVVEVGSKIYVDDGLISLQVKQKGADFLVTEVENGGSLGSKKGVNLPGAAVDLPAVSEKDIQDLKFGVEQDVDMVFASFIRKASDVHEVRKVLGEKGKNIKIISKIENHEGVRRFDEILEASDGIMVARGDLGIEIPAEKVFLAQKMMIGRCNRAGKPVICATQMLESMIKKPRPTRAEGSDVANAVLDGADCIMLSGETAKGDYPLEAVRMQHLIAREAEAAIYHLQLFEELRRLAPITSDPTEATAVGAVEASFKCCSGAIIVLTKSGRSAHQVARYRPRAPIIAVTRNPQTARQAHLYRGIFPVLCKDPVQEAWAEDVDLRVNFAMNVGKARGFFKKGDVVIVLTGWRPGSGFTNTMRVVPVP

outcome, inactive:
O=S(=O)(c1ccc(F)cc1)N1CCN(S(=O)(=O)c2ccc3c(c2)OCCO3)CC1
O=S(=O)(c1ccc2c(c1)OCCO2)N1CCN(S(=O)(=O)c2ccc3c(c2)OCCO3)CC1
Cn1c2cc(B(O)O)sc2c2cnn(Cc3ccccc3F)c(=O)c21
Cc1cc2c(s1)c1cnn(-c3ccccc3)c(=O)c1n2C
O=C1CN(S(=O)(=O)c2ccc3c(c2)OCCO3)CCN1S(=O)(=O)c1c(F)cccc1F
O=S(=O)(c1ccc2ccccc2c1)N1CCN(S(=O)(=O)c2c(F)cccc2F)CC1
O=S(=O)(c1ccc(Cl)cc1)N1CCN(S(=O)(=O)c2ccc3c(c2)OCCO3)CC1
O=S(=O)(c1ccc2c(c1)OCCO2)N1CCCN(S(=O)(=O)c2c(F)cccc2F)CC1
O=C(c1ccc2c(c1)OCCO2)N1CCN(S(=O)(=O)c2c(F)cccc2F)CC1
O=S(=O)(NC1CCN(S(=O)(=O)c2c(F)cccc2F)CC1)c1ccc2c(c1)OCCO2
CCn1c2cc(C)sc2c2cnn(Cc3ccccc3F)c(=O)c21
Cc1cc2c(s1)c1cnn(Cc3ccc(Cl)cc3)c(=O)c1n2C
Cc1cc2c(s1)c1cnn(Cc3ccc(S(C)(=O)=O)cc3)c(=O)c1n2C
Cc1cc2c(s1)c1cnn(Cc3c(F)c(F)cc(F)c3F)c(=O)c1n2C
Cc1cc2c(s1)c1cnn(Cc3ccc(C(F)(F)F)cc3)c(=O)c1n2C
CC1(C)CCc2cc(S(=O)(=O)N3CCN(S(=O)(=O)c4c(F)cccc4F)CC3)ccc2O1
COc1cc(F)c(S(=O)(=O)N2CCN(S(=O)(=O)c3ccc4c(c3)OCCO4)CC2)c(F)c1
Cc1cc2c(s1)c1cnn(Cc3ccc(C(C)C)cc3)c(=O)c1n2C
CC(O)c1cc2c(s1)c1cnn(Cc3ccccc3F)c(=O)c1n2C (stereo not given)
COc1ccc(S(=O)(=O)N2CCN(S(=O)(=O)c3ccc4c(c3)OCCO4)CC2)cc1
Cc1cc2c(s1)c1cnn(Cc3ccccc3Cl)c(=O)c1n2C
O=S(=O)(c1c(F)cccc1F)N1CCN(S(=O)(=O)c2c(F)cccc2F)CC1
Cc1cc2c(s1)c1cnn(Cc3cccc(Cn4ncc5c6sc(C)cc6n(C)c5c4=O)c3F)c(=O)c1n2C
Cc1cc2c(s1)c1cnn(Cc3ccc(F)c(F)c3F)c(=O)c1n2C
O=S(=O)(c1ccc2c(c1)OCCO2)N1CCN(S(=O)(=O)c2c(F)ccc(O)c2F)CC1
Cc1cc2c(s1)c1cnn(Cc3ccccc3F)c(=O)c1n2C(C)C
CCc1cc2c(s1)c1cnn(Cc3ccccc3F)c(=O)c1n2C
C[C@H]1CN(S(=O)(=O)c2c(F)cccc2F)CCN1S(=O)(=O)c1ccc2c(c1)OCCO2
Cn1c2cc(S(C)=O)sc2c2cnn(Cc3ccccc3F)c(=O)c21 (stereo not given)
N#Cc1ccc(S(=O)(=O)N2CCN(S(=O)(=O)c3ccc4c(c3)OCCO4)CC2)cc1
O=S(=O)(NCCCCCCNS(=O)(=O)c1c(F)cccc1F)c1ccc2c(c1)OCCO2
COc1ccc(S(=O)(=O)N2CCN(S(=O)(=O)c3ccc(OC)cc3)CC2)cc1
O=S(=O)(NCCCNS(=O)(=O)c1c(F)cccc1F)c1ccc2c(c1)OCCO2
Cn1c2ccsc2c2ncn(Cc3ccccc3F)c(=O)c21
COc1ccc(Cn2ncc3c4sc(C)cc4n(C)c3c2=O)cc1F
O=S(=O)(c1ccc2c(c1)OCCO2)N1CCN(S(=O)(=O)c2c(F)cccc2F)CC1
O=S(=O)(c1ccc2c(c1)OCCO2)N1CCN(S(=O)(=O)c2ccccn2)CC1
Cn1c2ccsc2c2cnn(Cc3ccccc3F)c(=O)c21
O=S(=O)(c1ccc2c(c1)OCCO2)N1CCN(S(=O)(=O)c2cc(F)c(F)cc2F)CC1
Cc1cc2c(s1)c1cnn(Cc3ccc(F)cc3F)c(=O)c1n2C
